Data on 88 molecules can be found in publication PMC4336329 (PLoS ONE, 2015).

Out of some 310,000 compounds screened, about 14,000 (4.5%) showed an effect of 50% or more. The effect is printed as a negative number. The sample holds strong results, similar compounds and a random draw of the others, so the mix is not that of the screen.
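Note: peak tail current of the secondary pulse compared with the same well before compound.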

The target of the experiment is human ether-à-go-go-related gene (hERG) potassium channel (human, UniProt Q12809). Nature of the experiment: primary screen, population patch clamp on CHO cells stably expressing hERG; higher = less effect of the substance.
Chain of human ether-à-go-go-related gene (hERG) potassium channel (Q12809 whole entry, looked up): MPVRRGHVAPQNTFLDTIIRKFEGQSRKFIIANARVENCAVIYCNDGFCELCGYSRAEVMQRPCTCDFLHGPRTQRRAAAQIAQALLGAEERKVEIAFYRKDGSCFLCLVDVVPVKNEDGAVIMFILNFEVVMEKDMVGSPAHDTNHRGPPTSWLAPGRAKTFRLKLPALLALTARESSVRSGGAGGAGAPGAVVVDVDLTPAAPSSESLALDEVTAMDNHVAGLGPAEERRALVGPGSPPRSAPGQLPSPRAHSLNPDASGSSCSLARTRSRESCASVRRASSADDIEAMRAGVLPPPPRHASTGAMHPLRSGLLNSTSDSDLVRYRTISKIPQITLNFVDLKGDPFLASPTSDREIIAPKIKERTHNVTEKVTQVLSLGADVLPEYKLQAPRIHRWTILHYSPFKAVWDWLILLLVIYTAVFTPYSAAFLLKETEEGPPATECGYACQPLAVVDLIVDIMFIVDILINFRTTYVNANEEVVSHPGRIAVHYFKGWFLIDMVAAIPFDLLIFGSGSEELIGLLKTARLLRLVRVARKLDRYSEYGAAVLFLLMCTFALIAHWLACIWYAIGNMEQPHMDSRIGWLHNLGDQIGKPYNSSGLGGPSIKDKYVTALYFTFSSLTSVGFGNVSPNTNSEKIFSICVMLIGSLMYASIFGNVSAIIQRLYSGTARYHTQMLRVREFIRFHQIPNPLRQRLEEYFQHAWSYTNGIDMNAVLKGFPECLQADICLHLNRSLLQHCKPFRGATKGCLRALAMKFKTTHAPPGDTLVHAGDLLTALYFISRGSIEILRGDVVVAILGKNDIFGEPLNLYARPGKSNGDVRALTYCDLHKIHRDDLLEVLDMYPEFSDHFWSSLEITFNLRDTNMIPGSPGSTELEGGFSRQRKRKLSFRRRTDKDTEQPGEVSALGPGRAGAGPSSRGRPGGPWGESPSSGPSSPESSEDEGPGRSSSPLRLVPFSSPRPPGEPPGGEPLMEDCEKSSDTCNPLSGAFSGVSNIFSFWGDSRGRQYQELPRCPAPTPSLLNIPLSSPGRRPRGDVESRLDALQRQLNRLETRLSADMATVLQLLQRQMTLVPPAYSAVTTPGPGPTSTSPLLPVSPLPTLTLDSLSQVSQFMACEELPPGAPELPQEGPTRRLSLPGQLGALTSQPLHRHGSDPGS
As to `O=c1oc(-c2ccccc2NS(=O)(=O)c2ccc3ccccc3c2)nc2ccccc12`, the “hERG current change (%, negative = inhibition) at 10uM” value is 22.9%.
In the case of `Fc1ccc(C2NCCn3cccc32)cc1.O=C(O)/C=C/C(=O)O` (stereo not shown) it was -3.11%; in that of `CCc1ccccc1NC(=O)C1CCN(C(=O)N2CCOc3ccccc32)CC1`, 1.77%; in that of `Cc1ccc2[nH]c3c(=O)n(CCC4=CCCCC4)cnc3c2c1`, 4.95%.
In the case of `COc1ccc(OC)c(NC(=O)COC(=O)C2CCN(C(=O)c3ccc(Cl)cc3)CC2)c1` it was -71.1%.
As for `NC(=O)C1CCN(C(=O)c2ccc3c(=O)n(Cc4ccco4)c(SCC(=O)c4ccccc4)nc3c2)CC1`, the “hERG current change (%, negative = inhibition) at 10uM” value was 6.75%.
As for `CNC(=O)COC(=O)c1ccc(NC(=O)CC#N)cc1`, the “hERG current change (%, negative = inhibition) at 10uM” value is 11.9%.
In the case of `O=C(CNC(=O)c1ccccc1)OCCCOC(=O)CNC(=O)c1ccccc1` it was 11.8%; in that of `Cc1ccc(NC(=O)/C(=C/c2cccs2)NC(=O)c2ccco2)c(C)c1`, -9.56%.
In the case of `Cc1ccc(CN(C)CC(=O)Nc2ccccc2C(=O)NC2CC2)o1` it was -7.18%.
Take `COc1cc(S(=O)(=O)N(Cc2cccnc2)Cc2ccco2)ccc1-n1cnnn1`: the “hERG current change (%, negative = inhibition) at 10uM” value is -52.3%.
Take `O=C(NCc1ccccc1)Nc1cccn(Cc2ccccc2)c1=O`: the “hERG current change (%, negative = inhibition) at 10uM” value is given as 10.4%.
In the case of `Cc1ccccc1CN1CCCC(C(=O)Nc2ccccc2Oc2cccnc2)C1` (stereo not shown), the “hERG current change (%, negative = inhibition) at 10uM” value turned out to be 0.0346%.
Next, `Cn1ccc(NC(=O)c2ccc(Cl)cc2Cl)n1`: 7.79%; `COc1cccc(-c2noc(Cn3nc(C)c([N+](=O)[O-])c3C)n2)c1`: -6.89%.
Regarding `Cc1cc(N2CCN(S(=O)(=O)c3ccc(Cl)c(Cl)c3)CC2)c2ccccc2n1`, the “hERG current change (%, negative = inhibition) at 10uM” value came out at -45.3%.
Next, `COc1ccc(N)cc1NC(=O)CN1CCCC1`: 19.3%; `COc1ccc(NC(C)=O)cc1S(=O)(=O)N1CCN(C(=O)c2ccccc2F)CC1`: -7.16%; `CCn1cc(/C=N\NC(=O)Cc2ccc(Cl)cc2)cn1`: -12%.
Next, `COc1ccc(S(=O)(=O)N2CCC3(CC2)CC(=O)c2ccccc2O3)cc1`: -24.8%; `CSCCC(=O)N(C)CC1CCCN(CCc2cccc(C(F)(F)F)c2)C1` (stereo not shown): -74.6%; `COC(=O)CSc1nnc(-c2cccs2)n1-c1ccc(Cl)cc1`: -60.4%.
Next, `COc1ccc(C(=O)OCCN2C(=O)c3ccccc3C2=O)cc1`: -5.4%; `O=C(c1cccc(S(=O)(=O)NCc2ccccc2)c1)N1CCN(c2ccc(F)cc2)CC1`: -58.1%; `CC1CCCCN1C(=O)NC1CC(=O)N(c2ccc3c(c2)OCCO3)C1` (stereo not shown): 5.7%.
In the case of `CCOC(=O)c1c(CSc2ccc(CC)cc2)oc2ccc(O)c(CN(C)C)c12.Cl`, the “hERG current change (%, negative = inhibition) at 10uM” value was -55.3%.
Next, `Cc1cc(C)cc(SCc2noc(C(=O)NCCCN3CCOCC3)c2C(=O)NCCCN2CCOCC2)c1`: -30.4%; `c1ccc(N2CCN(c3ncnc4scc(-c5cccs5)c34)CC2)cc1`: 9.87%.
Take `Cc1ccc(N2CC(C(=O)N3CCN(C(=O)c4ccco4)CC3)CC2=O)cc1` (stereo not shown): the “hERG current change (%, negative = inhibition) at 10uM” value is on record as -71.7%.
In the case of `Cc1ccc(C2(C(F)(F)F)NC(=O)N3CCCN=C3S2)cc1` (stereo not shown) it was 16.5%; in that of `Cc1sc2nc(CSc3ccccc3)nc(N3CCC(C(N)=O)CC3)c2c1C`, -8.46%.
`C/C(=N/NC(=O)c1ccc2c(c1)OCO2)c1ccc(NC(=O)c2ccc(F)cc2)cc1`: the “hERG current change (%, negative = inhibition) at 10uM” value was determined as 9.33%.
Next, `CCOC(=O)N1CCN(CC(O)COC(CC)c2ccccc2)CC1.Cl` (stereo not shown): -19.6%; `COc1cccc(/C=C2\SC(=O)NC2=O)c1OCc1ccc(C(=O)O)cc1`: 9.69%.
Next, `C/C=C/C(=O)N1CC2(CC(c3cccc(NC(=O)COc4ccc(Cl)cc4)c3)=NO2)C[C@@H]1C(N)=O` (stereo partly shown): -41.4%; `Cn1cc(CN2CCC(CO)CC2)c(-c2ccc(Oc3ccccc3)cc2)n1`: -67.5%; `CCN(CC)CCN1C(=O)C(=O)/C(=C(/O)c2c(C)[nH]c(C(=O)OC)c2C)C1c1ccccc1OC` (stereo not shown): 20.8%.
Next, `C=CCn1c(SCC(=O)N2CCN(c3ccccc3)CC2)nnc1-c1ccco1`: -25.7%.
Regarding `CC(=O)Oc1ccc2ccccc2c1C(NC(=O)Cc1ccccc1)c1ccccc1Cl` (stereo not shown), the “hERG current change (%, negative = inhibition) at 10uM” value is reported as 7.9%.
As to `Cc1nnc(N/N=C/C2CC=CCC2)[nH]c1=O` (stereo not shown), the “hERG current change (%, negative = inhibition) at 10uM” value came to 7.06%.
Take `CCN1C(N(C)CCc2cccs2)=N[C@@H](c2ccccc2)C(C(=O)OC)=C1C`: the “hERG current change (%, negative = inhibition) at 10uM” value is -53.8%.
Next, `C/C(=N/NC(=O)c1ccco1)c1cccc(NC(=O)c2ccc(C)s2)c1`: 1.1%; `Cc1cccc(C(=O)NC2CCN(CC(=O)NCc3ccccc3F)CC2)c1`: -33.2%; `COc1cccc(CC(=O)NC2CCCN(Cc3ccccc3F)C2)c1` (stereo not shown): -5.72%.
Next, `O=C(NCC1CCN(C(=O)c2ccc([N+](=O)[O-])cc2)CC1)c1ccc([N+](=O)[O-])cc1`: -71.3%; `CCCc1nc(N2CCN(S(=O)(=O)c3ccc(Cl)cc3)CC2)c2c(C)c(C)sc2n1`: -17.1%; `CC(=O)Nc1ccc(NC(=O)CSc2nnc(C)n2-c2ccccc2)cc1`: 26.1%.
In the case of `CCn1cc([N+](=O)[O-])c(C(=O)N2N=C(c3ccc4ccccc4c3)CC2c2ccccc2O)n1` (stereo not shown) it was 3.19%; in that of `Cc1ccc(S(=O)(=O)/C(C#N)=C/c2c(N3CCC(C(N)=O)CC3)nc3ccccn3c2=O)cc1`, -55.3%; in that of `CC(C)(C)NCC(O)(c1ccc(Cl)cc1)c1ccc(Cl)cc1`, -13.8%.
For the molecule `CCc1ccc(N(C(=O)c2csnn2)C(C(=O)NC(C)(C)CC)c2ccccn2)cc1` (stereo not shown), the “hERG current change (%, negative = inhibition) at 10uM” value is reported as -54.3%.
`Cc1ccc(CNC(=O)CN2C(=O)CSc3ccc(S(=O)(=O)N4CCC(C)CC4)cc32)cc1`: the “hERG current change (%, negative = inhibition) at 10uM” value was -27.4%.
Take `Cc1ccsc1/C=N/NC(=O)CNC(=O)c1ccc(S(=O)(=O)N2CCOCC2)cc1`: the “hERG current change (%, negative = inhibition) at 10uM” value is given as 2.86%.
Consider `CC(=O)c1ccc(N2CCN(C(=O)Cn3cnc(S(=O)(=O)N4CCCCC4)c3)CC2)cc1`, for which the “hERG current change (%, negative = inhibition) at 10uM” value is 7.48%.
Next, `O=C(NC1CCCCC1)C(c1ccc2ncccc2c1)N(Cc1cccs1)C(=O)c1cccs1` (stereo not shown): -51.3%; `COc1cccc(CN2CCN(Cc3ccc(OC)c(OC)c3)CC2CCO)c1` (stereo not shown): -27.2%.
In the case of `COc1ccc(OCC(O)CN(CC(O)COc2ccc(OC)cc2)c2cccc(O)c2)cc1` (stereo not shown) it was 2.41%.
In the case of `Cc1ccccc1OCc1nnc2n1CC(C)S2` (stereo not shown) it was 7.43%.
Regarding `COc1ccc(NC(=O)CN(C)C(=O)CCCNC(=O)c2ccc(Cl)cc2)cc1`, the “hERG current change (%, negative = inhibition) at 10uM” value came out at -30.8%.
In the case of `COc1cc(C(=S)N2CCOCC2)ccc1OC(=O)c1cc(OC)c(OC)c(OC)c1` it was 21.8%.
With `CC(=O)c1cccc(NC(=O)/C(=C/c2ccco2)NC(=O)c2ccco2)c1`, the “hERG current change (%, negative = inhibition) at 10uM” value is recorded as -18.6%.
In the case of `CN1CCN(CC/C=C2\c3ccccc3Sc3ccc(S(=O)(=O)N(C)C)cc32)CC1` it was -58%; in that of `CCOC(=O)c1c(NCC(C)C)c2ccccc2[nH]c1=O`, -1.01%.
In the case of `CCC1CCc2sc(C(=O)N(C)CC(=O)Nc3ccc(OC)cc3)cc2C1` (stereo not shown) it was -18.2%; in that of `N#C/C(=C\c1ccc(N2CCOCC2)c([N+](=O)[O-])c1)c1nc2ccccc2[nH]1`, -59.6%; in that of `Cc1ccc(NC(=O)N2CCCCC2)cc1NC(=O)N1CCCCC1`, 16.5%.
In the case of `COc1ccc(OCC(=O)Nc2c(C(=O)N3CCN(C)CC3)oc3ccccc23)cc1` it was -42%.
For the molecule `Cc1cccc(CSc2nc3c(cc2C#N)CCC3)c1`, the “hERG current change (%, negative = inhibition) at 10uM” value is listed as 13.7%.
As to `CC12CCC(=O)N1C(C(=O)Nc1cccc(S(=O)(=O)N3CCCCC3)c1)CS2` (stereo not shown), the “hERG current change (%, negative = inhibition) at 10uM” value was -43.9%.
As to `CCN(CCCNC(=O)COc1cc(=O)n(CC)c2ccccc12)Cc1ccccc1`, the “hERG current change (%, negative = inhibition) at 10uM” value is on record as -19.8%.
In the case of `Cc1cc(OC(C)C)nc(NCc2ccccc2)n1` it was -3.54%; in that of `Cc1cc(C)c(C(=O)O)c(Cl)n1`, 5.94%.
`COc1ccc2cc(-c3ccccc3)ncc2c1`: the “hERG current change (%, negative = inhibition) at 10uM” value was 5.65%.
On to `CCOc1ccc(C(=O)NC2CCN(CC(=O)NCc3ccccc3)CC2)cc1`, for which the “hERG current change (%, negative = inhibition) at 10uM” value worked out at -29.3%.
Next, `COCCNC(=O)/C(C#N)=C/c1c(N2CCN(c3ccccc3)CC2)nc2ccccn2c1=O`: -20.7%; `CCN(CC(=O)Nc1c(F)cccc1F)C(=O)C1CCN(c2ncnc3sc(C)c(C)c23)CC1`: -57.8%.
Next, `CCCN1CCN(CCCNC(=O)Cn2cc3c(n2)CCCC3)CC1`: -7.41%; `Cc1ccc(Nc2cc(C)nc3c(C)cccc23)cc1`: -53.3%; `Cc1ccc2[nH]c(=O)c(CN(CCCN3CCOCC3)C(=O)Nc3cccc(Cl)c3)cc2c1`: -32.4%.
In the case of `O=C(Nc1nnc(CCN2CCCCC2)s1)c1cccc(Cl)c1` it was -10.8%; in that of `CC(=O)c1ccc(NC(=O)CCCC(=O)c2ccccc2)cc1`, 12.6%; in that of `CN(Cc1cnn(C)c1)C(=O)c1ccc(OC2CCN(CCc3ccccc3)CC2)cc1`, -42.9%.
For the molecule `Cc1nc2sc3c(c2c(=O)o1)CCC3`, the “hERG current change (%, negative = inhibition) at 10uM” value is recorded as 4.18%.
Consider `Cc1ccccc1C(=O)NC(=S)NCc1cccnc1`, for which the “hERG current change (%, negative = inhibition) at 10uM” value was 31.9%.
Next, `O=C(NNc1nc(-c2ccccc2)cs1)c1cccs1`: 10.7%.
Next, `Nc1c(C(=O)NCCN2CCOCC2)c2nc3ccccc3nc2n1-c1ccccc1`: -52%; `CN(Cc1ccccc1)C(=O)CN1C(=O)NC(C)(c2ccc(C(C)(C)C)cc2)C1=O` (stereo not shown): -16.8%; `Cc1cc(NC(=O)CCN2CCN(CCO)CC2)ccc1Br.Cl`: -4.69%.
